This is a sample that favours compounds with a hit; in the whole collection about 27% have one here.
CYP2C9 inh = inhibitors of human CYP2C9; CYP2C9 Supersomes, luciferin-H conversion, luminescence; inhibition, % at 5 µM; 96,000 tested, 20% active;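 active means blocking of liver enzyme CYP2C9 beyond about 50% at 5 µM, limit read from the data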
CYP2C9 activ = increases human cytochrome P450 2C9 activity; P11712; recombinant CYP2C9, luciferin-H conversion, luminescence; hits give high values; factor 1 = untreated enzyme, 0 = blocked; activation factor at 5 µM; 96,000 tested, 1.4% active; AID 1024;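 active means activation factor of 2 or more for CYP2C9 at a 5 µM dose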
Cav32 inh = human Cav3.2 channel inhibition, primary screen | Cav3.2-expressing cells, Fluo-4 calcium fluorescence FDSS; hits give low values | O95180 | AID 449739 | 100,000 tested, 4% active | B-score at 10 µM;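 active means single-dose well whose peak fluorescence ratio is a statistical outlier from its plate by either plate-standardised score or position-corrected B-score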
CYP2C19 act = activators of human cytochrome P450 2C19. 96,000 tested, under 10 active. recombinant CYP2C19, luciferin-H EGE luminescence; hits give high values; 0 = fully inhibited enzyme, 1 = untreated enzyme. activation factor at 5 µM. P33261;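 active means activation factor of at least 2 at 5 µM in the primary screen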
Target sequence (P33261 whole entry, looked up): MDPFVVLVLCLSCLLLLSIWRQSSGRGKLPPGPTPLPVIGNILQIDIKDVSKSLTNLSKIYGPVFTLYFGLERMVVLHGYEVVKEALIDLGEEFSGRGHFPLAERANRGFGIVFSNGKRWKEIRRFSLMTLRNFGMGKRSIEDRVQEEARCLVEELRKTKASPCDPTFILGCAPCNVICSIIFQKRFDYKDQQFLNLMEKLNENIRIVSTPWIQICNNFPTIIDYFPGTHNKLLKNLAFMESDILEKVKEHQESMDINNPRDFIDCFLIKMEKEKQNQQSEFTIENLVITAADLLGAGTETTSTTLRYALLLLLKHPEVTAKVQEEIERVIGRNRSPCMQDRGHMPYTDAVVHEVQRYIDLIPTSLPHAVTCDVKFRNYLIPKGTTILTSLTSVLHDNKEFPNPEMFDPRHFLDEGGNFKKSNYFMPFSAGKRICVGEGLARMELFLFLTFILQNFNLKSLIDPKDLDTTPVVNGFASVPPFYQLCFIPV
CYP2C19 inhib = human CYP2C19 inhibition; P33261; CYP2C19 Supersomes, luciferin-H EGE luminescence, 30 min; inhibition, % at 5 µM; 96,000 tested, 21% active; AID 778;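 active means CYP2C19 inhibition above a set limit at 5 µM in the primary screen, cut at about 50% in these data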
Of the large screens only hits and unclear results are named; the others gave an inactive call.

Cc1ccc(Cn2c(C3CCCN3c3nc(-c4ccc(F)cc4)cs3)nc3cc(C(=O)NCCCO)ccc32)cc1 (stereo not drawn)	none (no result: CYP2C9 inh, CYP2C9 activ, CYP2C19 act, CYP2C19 inhib)
Cc1ccc(CNC(=O)/C(C#N)=C\c2ccc(N(C)C)cc2)cc1	none
Cc1cc2n(c(=O)c1C#N)CCCN2c1ccccc1	none (no result: CYP2C9 inh, CYP2C9 activ, CYP2C19 act, CYP2C19 inhib)
Cc1nc2c3ccccc3[nH]c(=O)n2n1	none (no result: CYP2C9 inh, CYP2C9 activ, CYP2C19 act, CYP2C19 inhib)
CC(=O)N1c2c(ccc3ccccc23)C(C)CC12CCCCC2 (stereo not drawn)	CYP2C9 inh 93.3, CYP2C19 inhib 98.0
CCOC(=O)C1=C(C)NC(C)=C(C(=O)OCC)C1C(=O)OCC(=O)NC(C)C	CYP2C9 inh 84.8, CYP2C19 inhib 83.8
O=c1[nH][nH]c(-c2ccccc2)c1C=Nc1cccc(Cl)c1	CYP2C19 inhib 52.8
COc1ccc(-c2csc(NCc3ccco3)n2)cc1C	CYP2C9 inh 62, CYP2C19 inhib 81
O=C(Cc1cccc2ccccc12)N/N=C/c1ccc(F)cc1	Cav32 inh -4
CC(C)N=C(NC#N)SCc1ccccc1F	CYP2C19 inhib 84.7
O=C(C1CC1)N1CCN=C1SCc1cccc(F)c1	CYP2C19 inhib 90
Cc1nn(C(C)(C)C)c(OC(=O)c2cccs2)c1Sc1ccccc1	CYP2C9 inh 65.1, Cav32 inh -5.15
Cc1ccc(C)c(/C(O)=C2\C(=O)C(=O)N(CCCn3ccnc3)C2c2cccnc2)c1 (stereo not drawn)	none (no result: CYP2C9 inh, CYP2C9 activ, CYP2C19 act, CYP2C19 inhib)
Cc1cccc(NC(=O)CN2C(=O)N/C(=C/c3cc(C)n(C(C)C)c3C)C2=O)c1	CYP2C9 inh 71
CCN(CC)CCC(=O)Nc1ccc2c(c1)N(C(=O)CN(CC)CC)c1ccccc1CC2	none
COc1ccc(CCNC(=O)CSc2nnc(-c3cccc(C)c3)o2)cc1OC	CYP2C19 inhib 56
CCOC(=O)C1CCCN(S(=O)(=O)c2ccccc2)C1 (stereo not drawn)	none
COc1ccc(S(=O)(=O)N2CCCC(C(=O)NCc3ccccn3)C2)cc1 (stereo not drawn)	CYP2C9 activ 2.4
O=C(NC1CCCC1)c1ccc2nc[nH]c2c1	none
Cc1[nH]n(-c2ccccc2)c(=O)c1C1(C(F)(F)F)C(=O)N(c2ccccc2)C2=C1C(=O)CC(C)(C)C2 (stereo not drawn)	CYP2C9 inh 73
CCn1c(=NC(=O)CSC(C)=O)sc2ccccc21	Cav32 inh -7.3
CCCOc1ccc(C2c3c(oc4ccccc4c3=O)C(=O)N2CCCN2CCOCC2)cc1 (stereo not drawn)	CYP2C9 inh 78, CYP2C19 inhib 54
CCOC(=O)c1cnc(-c2ccccc2)nc1N	CYP2C9 inh 64, CYP2C19 inhib 85
CCOCCCNC(=S)N1C2CCC1CC(NC(=O)NC1CCCCC1)C2 (stereo not drawn)	none
Cc1ccc2c3c1C1(C(=O)N3C(C)(C)CC2C)C(C#N)=C(N)Oc2cc(O)ccc21 (stereo not drawn)	CYP2C9 inh 89.3, Cav32 inh -8.95, CYP2C19 inhib 69.7
CCCCn1cnc2c1c(=O)[nH]c(=O)n2CCCC	none
CCOc1ccc(/C=C2/C(=O)N(c3ccc(OC)cc3)C(=S)N2CC(=O)OC)cc1OCC	none (no result: CYP2C9 inh, CYP2C9 activ, CYP2C19 act, CYP2C19 inhib)
COc1ccc(OC)c(NC(=O)Cn2cc(C#N)c3cc(Br)ccc32)c1	CYP2C9 inh 99, CYP2C19 inhib 93
N#CC1=C(N)NC(SCC(=O)Nc2ccccc2)=C(C#N)C12CCCC2	CYP2C9 inh 95, CYP2C19 inhib 99
O=C(CCN1C(=O)c2cccc3cccc(c23)C1=O)N1CCN(Cc2ccc3c(c2)OCO3)CC1	none
S=c1nc(C2CCCCC2)[nH][nH]1	none
Nc1nonc1-n1nnc(C(=O)O)c1-c1cccs1	CYP2C9 inh 83.8
O=C(CSc1nnc2c(Cl)cc(Cl)cn12)NC1CCS(=O)(=O)C1 (stereo not drawn)	none
O=S(=O)(c1cc(Cl)ccc1Cl)N1CCCC1	CYP2C9 activ 3.5, CYP2C19 inhib 56
CCc1cccc(CC)c1NC(=O)CN1CCN(c2ccccc2)CC1	CYP2C9 inh 82.8, CYP2C19 inhib 65.6
O=c1[nH]c2cc3c(cc2cc1CN(CCc1ccccc1)Cc1nnnn1CC1CCCO1)OCO3 (stereo not drawn)	none
CC1CCN(c2c(NCc3ccc(C(=O)N4c5ccccc5CC4C)cc3)c(=O)c2=O)CC1 (stereo not drawn)	none (no result: CYP2C9 inh, CYP2C9 activ, CYP2C19 act, CYP2C19 inhib)
COc1ccc(NC(=O)C(c2ccccc2)N(C)C(=O)c2cnccn2)cc1 (stereo not drawn)	Cav32 inh -4.18
Cc1cc(=O)n2c(n1)OC(CO)C2 (stereo not drawn)	none
COc1ccc(-c2ccnc3nc(-n4cccc4)nn23)cc1	CYP2C9 inh 51
COc1ccc(NC(=O)CCCCn2c(=O)[nH]c3ccccc3c2=O)cc1	CYP2C9 inh 66
O=c1[nH]c2ccccc2n1C1CCCCC1	none (no result: Cav32 inh)
C[C@@H]1CC[C@]2(O[C@H](CCO)C[C@H](O)[C@H]2O)O1	none (no result: CYP2C9 inh, CYP2C9 activ, CYP2C19 act, CYP2C19 inhib)
CCCC(=Nc1ccc(N)cc1)C1=C(O)C(C(=O)OC)C(C)(C)CC1=O (stereo not drawn)	Cav32 inh -5.1
CC(=O)c1c(C)[nH]c(C(=O)Nc2cc(C)ccc2C)c1C	none
O=C(O)Cn1c(-c2cscn2)nc2ccccc21	none
COc1ccc2nc(-c3ccccc3)[nH]c2c1	CYP2C19 inhib 74
CC1=C(C(=O)Nc2ccccc2)C2(CCCCC2)C(C#N)=C(S)N1	CYP2C9 inh 84, CYP2C19 inhib 68
Cc1sc2c(c1C)CN(Cc1ccncc1)CN2C(=O)c1ccco1	CYP2C9 inh 91, CYP2C19 inhib 77
CC1CN(Cc2nc3c(c(=O)n(C)c(=O)n3C)n2CCc2ccccc2)CC(C)O1 (stereo not drawn)	none (no result: CYP2C9 inh, CYP2C9 activ, CYP2C19 act, CYP2C19 inhib)
CCCNC(=O)c1onc(CSc2cccc(OC)c2)c1C(=O)NCCC	none (no result: CYP2C9 inh, CYP2C9 activ, CYP2C19 act, CYP2C19 inhib)
Cc1ccc(-c2cc(-c3ccccc3Cl)[nH]n2)c(O)c1	none
CSc1nnc(C)c(=O)[nH]1	none (no result: CYP2C9 inh, CYP2C9 activ, CYP2C19 act, CYP2C19 inhib)
O=C1N(Cc2ccccc2F)c2ccccc2C12OCCCO2	CYP2C19 inhib 57
CCCS(=O)(=O)c1nnnn1-c1cccc(OC)c1	none
C=CCn1c(SC(C)C(=O)NCc2ccc3c(c2)OCO3)nnc1C1CCCCC1 (stereo not drawn)	CYP2C9 inh 57, CYP2C19 inhib 56
CN(C1CCCCC1)S(=O)(=O)c1ccc(NC(=O)c2ccc(Br)o2)cc1	CYP2C9 inh 98.4, CYP2C19 inhib 93.7
C[C@@H]1C=C(C(=O)NCc2nc3ccccc3[nH]2)O[C@H](OCCCCO)C1	none (no result: CYP2C9 inh, CYP2C9 activ, CYP2C19 act, CYP2C19 inhib)
COC(=O)c1cc(-c2c(C)oc3cc(O)ccc3c2=O)c(C)o1	none (no result: CYP2C9 inh, CYP2C9 activ, CYP2C19 act, CYP2C19 inhib)
O=C(/C=C\Nc1cccc(F)c1)c1cccs1	CYP2C19 inhib 55
COC(=O)COc1ccc(S(=O)(=O)NCc2cccnc2)cc1C	none
O=C(CSc1nnc(-c2ccncc2)n1-c1ccccc1)N1CCN(c2ccc(Cl)cc2)CC1	none (no result: Cav32 inh)
COc1cc(C2CC(=O)NC(SCC(=O)Nc3ccccc3C)=C2C#N)ccc1O (stereo not drawn)	none
